Screening results from PubChem BioAssay.
LmPK inh: qHTS Assay for Inhibitors of Leishmania Mexicana Pyruvate Kinase (LmPK); 290,000 compounds, 0.37% hits; purified LmPK, Kinase-Glo ATP luminescence, 1 h; Potency, µM (series often up to 57.5 µM), for inactives: at the highest dose activity change, negative = inhibition, most hits filed as inhibitors; Q27686; AID 1721, 2009; further: potency means the concentration at half of the fitted maximal effect; on the % scale 0 is the no-effect control and ±100 the full control effect
Target sequence (Q27686 whole entry, looked up): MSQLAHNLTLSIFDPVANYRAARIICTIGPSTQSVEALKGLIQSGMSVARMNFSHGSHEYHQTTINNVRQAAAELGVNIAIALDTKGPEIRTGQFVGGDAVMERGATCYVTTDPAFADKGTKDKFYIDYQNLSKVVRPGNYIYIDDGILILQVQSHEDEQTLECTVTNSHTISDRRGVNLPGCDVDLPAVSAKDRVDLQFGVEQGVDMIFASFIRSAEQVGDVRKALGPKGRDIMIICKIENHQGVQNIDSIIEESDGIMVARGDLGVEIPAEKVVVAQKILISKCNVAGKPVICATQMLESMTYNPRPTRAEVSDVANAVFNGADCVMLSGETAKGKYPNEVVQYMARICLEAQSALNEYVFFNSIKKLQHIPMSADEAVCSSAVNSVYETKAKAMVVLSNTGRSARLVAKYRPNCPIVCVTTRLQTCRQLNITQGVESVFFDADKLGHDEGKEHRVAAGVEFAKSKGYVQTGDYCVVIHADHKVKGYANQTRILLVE
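Screened at intermediate enzyme activity to detect both inhibitors and activators: LmPK at 0.1 nM, with a 0.5 nM enzyme column as activation reference. PEP 0.5 mM, ADP 0.1 mM; ATP detected by luminescence after 1 h.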
Shiga inhibitor: A qHTS for Small Molecule Inhibitors of Shiga Toxin. Vero cells, Shiga toxin protein synthesis inhibition reporter. inhibition, % at 38.7 µM. 290,000 compounds, 9.2% hits; in the data active means inhibition mostly above about 28%, no sharp cut-off; inactive means mostly below about 43%; further: 0% is about no effect
Sm TGR block: qHTS Assay for the Inhibitors of Schistosoma Mansoni Peroxiredoxins; Schistosoma mansoni thioredoxin glutathione reductase (TGR), Q962Y6; purified TGR, DTNB reduction, TNB absorbance 405 nm; Potency, µM (doses to about 114 µM), for the others: top-dose activity change, negative = inhibition, hits mostly inhibitors; 360,000 compounds, 3% hits; AID 485364, 2010; further: potency means the concentration at half of the fitted maximal effect; on the % scale 0 is the no-effect control and ±100 the full control effect; nearly all actives have a fitted effect of over 60% in size
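Kinetic colorimetric format: TGR-catalysed, NADPH-driven DTNB reduction monitored via TNB absorbance. Enzyme dispensed at 20 nM; compound exposure 15 min at room temperature before reaction start.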
Cycloheximide cs: Cycloheximide Counterscreen for Small Molecule Inhibitors of Shiga Toxin; 300,000 compounds, 12% hits; max response, %; cell reporter, cycloheximide protein synthesis inhibition counterscreen; AID 2314, 2010; in the data active means max response mostly above about 13%, no sharp cut-off; inactive means mostly below about 14%; further: read at 38.3 µM for the half of the compounds with a filed dose; 0% is about no effect
Tb PYK inh: qHTS of Trypanosoma Brucei Inhibitors; Potency, µM (highest dose often 76.8 µM), inactives show top-dose activity, negative = inhibition, most hits filed as inhibitors; TbPYK enzyme, Kinase-Glo Plus ATP luminescence, 45 min; 410,000 compounds, 0.12% hits; AID 624173, 2012; pyruvate kinase (Trypanosoma brucei), Q57TT1; further: potency means the concentration at half of the fitted maximal effect; on the % scale 0 is the no-effect control and ±100 the full control effect; nearly all actives have a fitted effect of over 50% in size
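Quantitative HTS: titrated library compounds versus trypanosomal pyruvate kinase in TEA buffer (pH 7.2) containing KCl, MgCl2, BSA and Tween-20. Reactions were initiated with ADP, 130 uM final. Kinase-Glo Plus luminescence was read after 45 min at RT.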
Giardia FBPA inh: qHTS Assay for Inhibitors of Fructose-1,6-bisphosphate Aldolase from Giardia Lamblia | A8B2U2 | purified Giardia FBPA | Potency, µM (titrated, usually from 59.6 µM), without a hit: at the top dose activity, negative = inhibition, usual class: inhibitors | 290,000 compounds, 0.71% hits | AID 2451, 2010; further: potency means the concentration at half of the fitted maximal effect; on the % scale 0 is the no-effect control and ±100 the full control effect; nearly all actives have a fitted effect of over 55% in size
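Giardia FBPA (40 nM reagent) was preincubated 10 min at RT with compound (up to 57.5 uM final), then substrate plus GAPDH/TPI/NAD/arsenate coupling system with diaphorase/resazurin was added; resorufin fluorescence (525/598 nm) was read after 20 min.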
* hit, by the source's call; u = inconclusive; x = no result given; [ ] = remark or other dose. Many of the other results were omitted from the sample, so hits are more common in it than they were. Unless noted, the call rests on the fitted dose curve; in most records, active means well fitted curve in the direction sought with a large enough effect; inconclusive means small, poorly fitted or top-dose-only effect, or another doubt; inactive means no such curve, though single readings can be large; an effect the other way counts as inactive or inconclusive.

SMILES	LmPK inh	Shiga inhibitor	Sm TGR block	Cycloheximide cs	Tb PYK inh	Giardia FBPA inh
O=C(Cn1c(=O)n(-c2ccccc2)c(=O)c2ccc(C(=O)NCc3ccc4c(c3)OCO4)cc21)Nc1ccc(Br)cc1F	x	x	9%	x	3%	x
BrC(=C\c1ccccc1)/C=N/n1cnnc1	-4%	31*	-16%	43*	1%	1%
CCCCOC(=O)c1ccc(NC(=O)/C(C#N)=C/c2ccc(-c3ccccc3)o2)cc1	x	x	-8%	x	0%	x
O=S(=O)(C/C(=C/CO)S(=O)(=O)c1ccccc1)c1ccccc1	1%	41	4.5µM*	26*	-1%	0%
CCOCCCNC(=O)/C(C#N)=C/c1ccc(C)o1	-6%	28	40µM*	9	-21%	-13%
CS(=O)(=O)N1N=C(c2ccc(Br)cc2)CC1c1cccs1 (configuration not stated)	4%	48*	2%	32*	28%	0%
COc1ccc(-n2c(=O)c(C)nc3cncnc32)cc1	x	x	x	x	5%	-1%
NC(=O)c1ccc(C[C@H](C(=O)O)N2C(=O)c3ccc(C(=O)O)cc3C2=O)cc1	x	13	5%	-5	x	-1%
Cc1cc(=O)n(-c2ccc3ccccc3n2)[nH]1	-10%	51*	14%	47*	-3%	21%
Cc1cc(C)nc(S/C=C/C(=O)c2ccccc2F)n1	-1%	119*	0.56µM*	54*	-3%	3%
CSc1ccccc1OCc1cc(C(=O)NC(C)Cc2cccc(C)n2)no1 (configuration not stated)	2%	88*	-1%	49*	2%	-1%
c1ccc(COC(CN2CCCCCC2)CN2CCCCCC2)cc1	-5%	20	-17%	-1	-7%	-19%
COc1cc(SC)ccc1C(=O)Nc1ccc2ncccc2c1	-8%	30*	5%	27*	-3%	-11%
COc1cccc(N2CCN(C(=O)c3ccc4ccccc4c3)CC2)c1	x	x	1%	x	-5%	x
Cc1ccc(NC(=S)NCCc2cnc[nH]2)cc1C	1%	-8	18%	-2	2%	-14%
N#C/C(=C\c1ccc(N2CCCCC2)o1)C(N)=O	1%	20	u	17*	-9%	-15%
CC(=O)Oc1ccc2occ(C(=O)c3cccs3)c2c1	1%	67*	1%[11.4 µM]	37*	3%	2%
CC(=O)O[C@H](C)OC(=O)[C@@H](C)c1ccc(-c2ccccc2)c(F)c1	x	x	x	x	-7%	x
COC(=O)[C@]1(C)CC[C@@]2(C)CC[C@@]3(C)C4=CC=C5C(=CC(=O)C(O)=C5C)[C@@]4(C)CC[C@@]3(C)C2C1 (some centres not stated)	x	x	x	x	x	-12%
O=C(/C=C/c1ccc([N+](=O)[O-])cc1)NC1CC2CCC1C2 (configuration not stated)	2%	49*	-2%	43*	-27%	-19%
CC1CC(C)CN(CC(=O)c2ccc(OC(F)F)cc2)C1 (configuration not stated)	-4%	26*	-5%	34*	-5%	4%
Cc1ccc(Cn2c(SCC(=O)NCc3ccc(Cl)cc3)nc3ccsc3c2=O)cc1	x	x	2%	x	-6%	x
CC1CCN(C2=C(NS(=O)(=O)c3ccccc3)C(=O)c3ccccc3C2=O)CC1	-22%	20	1%	20*	-8%	u
O=C(Cn1cnc2c(cnn2-c2ccccc2)c1=O)N1CCOCC1	-7%	-11	1%	7	-10%	-1%
O=C(COc1ccc(/C=N/NC(=O)c2cccnc2)cc1)Nc1ccccc1	-4%	25	-7%	29*	-1%	x
SMILES	LmPK inh	Shiga inhibitor	Sm TGR block	Cycloheximide cs	Tb PYK inh	Giardia FBPA inh
COc1c(O)ccc(/C=N\NC(=O)c2ccc3c(c2)OCO3)c1[N+](=O)[O-]	4%	11	-9%	14	-2%	2%
COc1ccc(/C=N/N=C/c2ccc(OC)cc2)cc1	0%	46	9%	25*	-6%	13%
O=C(COc1ccccc1-c1nc(-c2ccccc2)no1)Nc1ccc([N+](=O)[O-])cc1	x	x	-14%	x	-3%	x
O=C(NC1CCCc2ccccc21)c1ccc2c(c1)sc1nc(-c3ccccc3)cn12 (configuration not stated)	x	x	3%	x	0%	x
Cc1onc(-c2ccccc2)c1CNC(=O)Nc1cccc(Cl)c1	1%	-5	-7%	-1	0%	-4%
O=C(COC(=O)c1ccccc1F)NC1CCCC1	3%	36*	-5%	37*	-9%	-10%
C#CCn1c(C)cc(C)c(S(=O)(=O)c2ccccc2)c1=O	3%	100*	x	26*	1%	3%
COC(=O)c1sc(NC(=O)c2cc(C)on2)nc1C	-9%	36*	-8%	27*	-2%	5%
C[C@]12C=CC(=O)N[C@@H]1CC[C@@H]1C2CC[C@]2(C)C(C(=O)Nc3cc(C(F)(F)F)ccc3C(F)(F)F)CC[C@@H]12 (some centres not stated)	x	x	x	x	2%	x
CCOc1ccccc1NC(=O)c1nn(-c2ccc(C)cc2)c(=O)n(C)c1=O	x	x	1%	x	-4%	x
COc1ccc(CCNC(=O)c2cnc3ccc(C)cn3c2=O)cc1	x	x	8%	x	4%	x
O=C(NCCS(=O)(=O)NCc1ccccn1)c1ccccc1	x	x	-3%	x	1%	x
CCCCCCCCCCCC	x	31	x	-6	x	0%
COCCN1C(=O)c2[nH]nc(-c3ccccc3O)c2C1c1ccc(Cl)c(Cl)c1 (configuration not stated)	x	x	6%	x	0%	x
O=C(c1ccco1)c1nc2c(n1O)CCCCC2	1%	-13	-1%	-3	6%	-7%
Cc1cc(C)c(S(=O)(=O)NCc2csc(-c3ccccc3)n2)c(C)c1	x	x	4%	x	-5%	x
COc1cc(C)c(C)cc1S(=O)(=O)Nc1cccc(-c2ccc(N3CCOCC3)nn2)c1	x	x	3%	x	-5%	x
COc1ccc(/C(N)=N/OC(=O)Cc2cccs2)cc1	-1%	113*	0%	44*	-8%	3%
CCCCN(CC)CCCn1cnc2c([nH]c3ccc(Cl)cc32)c1=O	x	x	-1%	x	-1%	x
COC(=O)c1cccc(/C=N/NC(N)=S)c1O	-7%	26	3%	27*	-3%	-1%
COc1ccc(-c2nnc(SCC(=O)N3CCOCC3)o2)cc1	-2%	122*	6%	17	-2%	-5%
O=C(NC(=S)NCc1ccco1)c1ccccc1	8%	-4	2%	-2	-4%	0%
COCC(=O)N1CCc2nc(-c3ccc(OC)cc3C)c3c(c2C1)CO[C@@H](c1ccccc1)C3	-3%[11.5 µM]	x	x	x	x	4%[12.9 µM]
